Measured values reported in PubChem BioAssay (NCI).
The panel holds about 83,000 compounds, 20% with a hit somewhere; the sample as a whole holds those more often.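 Method: cells in 96-well plates; compound added at one concentration; 48 h incubation; percent growth measured; values under 10 scored active.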 A number with no mark means an inactive call. Calls of active or inactive are those of the source.

Columns and labels:
Assay in all cases: NCI-60 one-dose screen, 48 h (100 = growth as untreated, 0 = no growth, -100 = all killed)
Conditions in all cases: 10 µM unless noted
[1] = tested on: SR leukemia
[2] = tested on: RPMI-8226 leukemia
[3] = tested on: OVCAR-8 ovarian
[4] = tested on: OVCAR-5 ovarian
[5] = tested on: OVCAR-4 ovarian
[6] = tested on: SK-OV-3 ovarian
[7] = tested on: IGROV1 ovarian
[8] = tested on: OVCAR-3 ovarian
[9] = tested on: HS 578T breast
[10] = tested on: NCI/ADR-RES ovarian
[11] = tested on: T-47D breast
[12] = tested on: BT-549 breast
[13] = tested on: MDA-MB-435 melanoma
[14] = tested on: SW-620 colon
[15] = tested on: MCF7 breast
[16] = tested on: HCT-116 colon
[17] = tested on: HCC-2998 colon
[18] = tested on: KM12 colon

SMILES	growth [1]	growth [2]	growth [3] [%]	growth [4] [%]	growth [5] [%]	growth [6] [%]	growth [7]	growth [8]	growth [9] [%]	growth [10] [%]	growth [11]	growth [12] [%]	growth [13]	growth [14] [%]	growth [15] [%]	growth [16]	growth [17]	growth [18] [%]
COc1cc(/C=C/C(=O)/C=C(/C=C/c2ccc(OC(C)=O)c(OC)c2)OB(F)F)ccc1OC(C)=O	-2.62% (active)	14.3%	20	104	69.6	94.8	65.5%	18.9%	76.2	43.6	41.9%	37.3	41%	17.5	21.5	6.64% (active)	100%	73.8
CCCCCCC(C(=O)OCC)(C(=O)OCC)C1CCCCCC1	101%	113%	107	102	101	95.7	102%	117%	105	106	91.9%	104	103%	99.1	96.3	99%	100%	105
CCCCCSc1ccc2nc(NC(=O)OCC)sc2c1	34.9%	12.8%	43.6	64.3	28.7	39.1	46.2%	-7.09% (active)	14.1	11.9	29.7%	37.2	-47% (active)	19.6	13.9	26%	55%	19.7
Cc1c(O)c(N=Nc2ccc(C(=O)O)c(O)c2)c2ccccc2c1O	85.8%	106%	96.9	25.5	107	95.5	-25.9% (active)	108%	94.7	110	112%	89.3	106%	84.8	101	98.1%	118%	98.3
CCCC(=O)NNc1[nH]c(-c2cc(OC)c(OC)c(OC)c2)cc1C(=O)OCC	68.2%	101%	108	92.8	118	110	22.6%	92.6%	105	114	82.1%	100	101%	109	117	93%	95.3%	125
CC(=O)N1N=C(c2ccc(Cl)cc2)CC1c1cn(-c2ccccc2)nc1-c1ccc([N+](=O)[O-])cc1 (stereo unspecified)	120%	101%	102	94	85.6	96.5	122%	106%	125	135	86.9%	89.7	98.1%	99	95.9	97.1%	231%	101
O=C(CCl)NC1c2ccccc2Oc2ccccc21	33.7%	50.1%	61.2	83.9	56.5	85.6	46.1%	68.6%	97.4	101	65.9%	55.2	62.7%	57.1	45.8	45.9%	111%	82.6
Cc1nc2ccccc2c(=O)n1-c1cccc(OCc2cn(-c3cccc(O)c3)nn2)c1	86.3%	71.5%	88.6	111	89.6	103	99.2%	91.5%	87.4	98	68.4%	99.8	108%	104	94.3	95.2%	103%	95.2
COC(=O)/C(Br)=C/c1c[nH]c2ccc(Br)cc12	-6.18% (active)	53.9%	86.6	72.3	87.2	92	-17.7% (active)	82.6%	100	80.4	72%	88.7	85.7%	94.4	75	69.1%	102%	92
COc1ccc(-c2cn3ccnc3c(-c3ccc4ncn(C5CCCCC5)c4c3)n2)cc1	8.27% (active)	4.37% (active)	28.8	41.2	53.4	25.7	46.6%	-26.5% (active)	20	12.8	-8.6% (active)	31.1	-18.6% (active)	22.2	19.8	8.72% (active)	37.4%	16.8
CC(=O)c1nn(-c2ccc(C)cc2)cc1C(=O)c1cc2c(ccc3ccccc32)oc1=O	84%	93.5%	101	102	87.3	80.4	88%	98.4%	96.7	101	75.2%	85.5	99%	100	87.5	89.4%	103%	95.1
CCOC(=O)NNc1[nH]c(-c2ccc(OC)cc2)cc1C#N	-2.04% (active)	91.2%	99.5	87.7	153	111	57.5%	107%	96.3	88.9	44.1%	101	85%	107	69.2	85.4%	39.1%	74.7
COc1cc(-c2cc3cnccc3c3nc(N)c4ccncc4c23)cc(OC)c1OC	17%	8.28% (active)	41.4	68.7	73.5	57.5	15%	48.8%	10.1	30.7	37.5%	42.2	4.6% (active)	46.8	29.8	35.1%	70.1%	48.1
CC(C)OCC1CO1 (stereo unspecified)	102%	113%	113	101	115	106	110%	107%	104	109	104%	106	102%	96.4	99.6	100%	120%	98.3
COc1cccc2c1nc1cccc(OC)c1[n+]2[O-]	-0.211% (active)	51.1%	41.7	23.3	69.7	29	-73.4% (active)	101%	80	37.4	32%	32.9	98.4%	50	32.8	39.3%	-47.5% (active)	54.9
CCCCCCCCCCCCOC(=O)/C=C\C(=O)NC(N)=O	3.65% (active)	4% (active)	70.6	108	86	97.8	73%	92.4%	86	88.4	80.3%	67.7	84.7%	91.2	64.3	68.2%	110%	95.4
O=C(Nc1ccccc1)Nc1ccc(Nc2ncnc3sc4c(c23)CCCC4)cc1	97.9%	99.3%	107	119	107	99.6	107%	103%	85.3	107	101%	109	112%	106	96.2	115%	95.4%	102
